Results reported in PubChem BioAssay AID1159580 (chemical genetic matrix, 2015).
Values joined by “and” are separate entries in the source; they are usually repeats but may differ in a detail not shown here. Equal values may be shown once. The whole screen tested about 5,500 compounds, of which about 2,000 (36%) were called active. About 18% were inconclusive and are not listed. No stated cut-off is given here; in the data, active means normalized growth mostly below about 0.91 (no sharp cut-off); inconclusive means no clear call, values can overlap the other calls; inactive means mostly above about 0.92. The list shows a part of the results.

Assay: chemical genetic growth profiling, strain panel (AID 1159580);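 further: tested at 20 µM; growth read once vehicle control cultures reached saturation at 30 °C; 1 = growth at the plate median or of vehicle wells; lower values mean less growth of the strain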
Conditions: S. cerevisiae deletion strains, growth OD

Measured: normalized growth

CCN(CCCc1ccccc1)CCCc1ccccc1
active: locus YAL026C, strain drs2, active compounds read low 0.862 | locus YDR137W, strain rgp1, active compounds read low 0.735 | locus YLR262C, strain YPT6 (second series), active compounds read low 0.701
inactive: locus YAL021C, strain ccr4, active compounds read low 0.915 | locus YAL030W, strain snc1, active compounds read low 0.991 | locus YBL061C, strain skt5, active compounds read low 0.981 | locus YBR009C, strain hhf1, active compounds read low 1.01 | locus YBR021W, strain FUR4, active compounds read low 0.977 | locus YBR023C, strain chs3, active compounds read low 0.96 | locus YBR171W, strain sec66, active compounds read low 0.97 | locus YBR229C, strain ROT2, active compounds read low 1 | locus YBR231C, strain swc5, active compounds read low 0.987 | locus YBR279W, strain paf1, active compounds read low 0.983 | locus YCL011C, strain gbp2, active compounds read low 0.966 | locus YCL016C, strain dcc1, active compounds read low 0.939 | locus YCL029C, strain bik1, active compounds read low 1.02 | locus YCL061C, strain MRC1, active compounds read low 0.965 | locus YCL069W, strain vba3, active compounds read low 0.985 | locus YCR088W, strain abp1, active compounds read low 0.99 | locus YDL005C, strain med2, active compounds read low 0.99 | locus YDL035C, strain GPR1, active compounds read low 0.976 | locus YDL040C, strain nat1, active compounds read low 0.984 | locus YDL074C, strain BRE1, active compounds read low 1.01 | locus YDL101C, strain DUN1, active compounds read low 1.02 | locus YDL134C, strain PPH21, active compounds read low 0.976 | locus YDL185W, strain tfp1, active compounds read low 1.03 | locus YDL192W, strain arf1, active compounds read low 1.02 | locus YDR001C, strain nth1, active compounds read low 0.985 | locus YDR069C, strain doa4, active compounds read low 0.974 | locus YDR101C, strain arx1, active compounds read low 1.03 | locus YDR150W, strain NUM1, active compounds read low 1 | locus YDR159W, strain sac3, active compounds read low 1.01 | locus YDR162C, strain NBP2, active compounds read low 1.01 | locus YDR195W, strain ref2 1.02 | locus YDR297W, strain sur2, active compounds read low 0.99 | locus YDR318W, strain mcm21, active compounds read low 1.01 | locus YDR334W, strain swr1, active compounds read low 0.983 | locus YDR335W, strain msn5, active compounds read low 0.983 | locus YDR388W, active compounds read low 1.02 | locus YDR392W, strain spt3, active compounds read low 0.951 | locus YDR502C, strain sam2, active compounds read low 1.02 | locus YEL003W, strain gim4, active compounds read low 0.99 | locus YEL037C, strain rad23, active compounds read low 0.984 | locus YEL061C, strain CIN8 (second series), active compounds read low 0.988 | locus YEL061C, strain CIN8, active compounds read low 1 | locus YER015W, strain faa2, active compounds read low 0.977 | locus YER016W, strain bim1, active compounds read low 1 | locus YER110C, active compounds read low 1.04 | locus YER111C, strain swi4, active compounds read low 0.962 | locus YER155C, strain BEM2 (second series), active compounds read low 0.99 | locus YER155C, strain BEM2, active compounds read low 0.999 | locus YER167W, strain BCK2, active compounds read low 0.975 | locus YFR010W, strain ubp6, active compounds read low 0.98 | locus YGL078C, strain dbp3, active compounds read low 1.02 | locus YGL086W, strain mad1, active compounds read low 1.01 | locus YGL167C, strain pmr1, active compounds read low 0.983 | locus YGL173C, strain kem1, active compounds read low 0.979 | locus YGL227W, strain vid30, active compounds read low 0.994 | locus YGL240W, strain doc1, active compounds read low 0.971 | locus YGL248W, strain PDE1, active compounds read low 0.997 | locus YGL253W, strain hxk2, active compounds read low 0.978 | locus YGR078C, strain PAC10, active compounds read low 1 | locus YGR135W, strain pre9, active compounds read low 1.01 | locus YGR252W, strain gcn5, active compounds read low 0.945 | locus YHR013C, strain ard1, active compounds read low 0.927 | locus YHR027C, strain rpn1, active compounds read low 0.978 | locus YHR030C, strain SLT2, active compounds read low 1 and 1.01 | locus YHR079C, strain IRE1 (second series), active compounds read low 1.03 | locus YHR079C, strain IRE1, active compounds read low 1.03 | locus YHR094C, strain hxt1, active compounds read low 1.03 | locus YHR129C, strain ARP1, active compounds read low 1 | locus YHR142W, strain chs7, active compounds read low 0.93 | locus YHR200W, strain rpn10, active compounds read low 1.02 | locus YIL066C, strain RNR3, active compounds read low 0.965 | locus YIL073C, strain SPO22, active compounds read low 0.999 | locus YIL125W, strain kgd1, active compounds read low 1.03 | locus YIR030C, strain dcg1, active compounds read low 1.03 | locus YJL092W, strain hpr5, active compounds read low 0.976 | locus YJL095W, strain BCK1 (second series), active compounds read low 0.981 | locus YJL095W, strain BCK1, active compounds read low 1.02 | locus YJL115W, strain asf1, active compounds read low 0.98 | locus YJL129C, strain trk1, active compounds read low 0.956 | locus YJL134W, strain LCB3, active compounds read low 1 | locus YJL154C, strain vps35, active compounds read low 0.977 | locus YJL164C, strain tpk1, active compounds read low 0.97 | locus YJL166W, strain qcr8, active compounds read low 0.93 | locus YJL168C, strain set2, active compounds read low 1.02 | locus YJL187C, strain SWE1 (second series), active compounds read low 1.02 | locus YJL187C, strain SWE1, active compounds read low 0.991 | locus YJR043C, strain POL32, active compounds read low 0.949 | locus YJR066W, strain TOR1, active compounds read low 0.985 | locus YKL009W, strain mrt4, active compounds read low 1.01 | locus YKL068W, active compounds read low 1.01 | locus YKL085W, strain MDH1 (second series), active compounds read low 1 | locus YKL085W, strain MDH1, active compounds read low 1 | locus YKL160W, strain elf1, active compounds read low 0.935 | locus YKR001C, strain vps1, active compounds read low 1.02 | locus YKR026C, strain gcn3, active compounds read low 0.983 | locus YKR091W, strain srl3, active compounds read low 0.99 | locus YLL001W, strain dnm1, active compounds read low 0.914 | locus YLL026W, active compounds read low 0.997 | locus YLL041C, strain sdh2, active compounds read low 0.989 | locus YLR027C, strain aat2, active compounds read low 0.982 | locus YLR039C, strain RIC1, active compounds read low 1.04 | locus YLR058C, strain SHM2, active compounds read low 1.02 | locus YLR102C, strain apc9, active compounds read low 1.02 | locus YLR113W, strain HOG1, active compounds read low 1.01 | locus YLR221C, strain rsa3, active compounds read low 0.961 | locus YLR258W, strain gsy2, active compounds read low 0.973 | locus YLR262C, strain YPT6, active compounds read low 1.06 | locus YLR268W, strain sec22, active compounds read low 1.03 | locus YLR320W, strain mms22, active compounds read low 0.894 | locus YLR330W, strain CHS5, active compounds read low 0.994 | locus YLR342W, strain FKS1 (second series), active compounds read low 0.963 | locus YLR342W, strain FKS1, active compounds read low 0.981 | locus YLR357W, strain rsc2, active compounds read low 0.953 | locus YLR370C, strain arc18, active compounds read low 0.963 | locus YLR371W, strain rom2, active compounds read low 1.02 | locus YLR384C, strain iki3, active compounds read low 0.983 | locus YLR418C, strain cdc73, active compounds read low 0.988 | locus YML016C, strain PPZ1, active compounds read low 1.01 | locus YML032C, strain rad52, active compounds read low 1.01 | locus YML120C, strain ndi1, active compounds read low 0.943 | locus YML124C, strain tub3, active compounds read low 1.02 | locus YMR058W, strain fet3, active compounds read low 0.97 | locus YMR078C, strain ctf18, active compounds read low 1.03 | locus YMR125W, strain sto1, active compounds read low 0.96 | locus YMR129W, active compounds read low 0.984 | locus YMR205C, strain PFK2, active compounds read low 0.952 | locus YMR223W, strain ubp8, active compounds read low 1.02 | locus YMR231W, strain pep5, active compounds read low 0.99 | locus YMR307W, strain GAS1, active compounds read low 1.06 | locus YNL067W, strain RPL9B, active compounds read low 1.02 | locus YNL071W, strain lat1, active compounds read low 0.973 | locus YNL153C, strain GIM3, active compounds read low 1 | locus YNL183C, strain NPR1, active compounds read low 0.957 | locus YNL209W, strain ssb2, active compounds read low 0.975 | locus YNL233W, strain BNI4, active compounds read low 1.03 | locus YNL248C, strain rpa49, active compounds read low 0.951 | locus YNL250W, strain rad50, active compounds read low 1.02 | locus YNL271C, strain bni1, active compounds read low 1.04 | locus YNL298W, strain CLA4, active compounds read low 1.03 | locus YNL307C, strain MCK1, active compounds read low 1.04 | locus YNL322C, strain KRE1 (second series), active compounds read low 0.992 | locus YNR049C, strain mso1, active compounds read low 0.977 | locus YNR052C, strain pop2, active compounds read low 1.03 | locus YOL006C, strain TOP1, active compounds read low 0.909 | locus YOL012C, strain htz1 0.929 | locus YOL147C, strain pex11, active compounds read low 1.03 | locus YOR001W, strain rrp6, active compounds read low 0.982 | locus YOR061W, strain CKA2, active compounds read low 1.01 | locus YOR069W, strain VPS5, active compounds read low 1.01 | locus YOR070C, strain gyp1, active compounds read low 0.979 | locus YOR080W, strain dia2, active compounds read low 0.984 | locus YOR083W, strain WHI5, active compounds read low 0.93 | locus YOR106W, strain vam3, active compounds read low 0.961 | locus YOR136W, strain idh2, active compounds read low 1.03 | locus YOR144C, strain elg1, active compounds read low 1.03 | locus YOR184W, strain ser1, active compounds read low 1.05 | locus YOR231W, strain MKK1, active compounds read low 1.01 | locus YOR265W, strain rbl2, active compounds read low 1 | locus YOR270C, strain vph1, active compounds read low 0.885 | locus YOR290C, strain snf2, active compounds read low 0.919 | locus YOR316C, strain cot1, active compounds read low 1.03 | locus YPL051W, strain arl3, active compounds read low 0.93 | locus YPL078C, strain atp4, active compounds read low 0.932 | locus YPL106C, strain sse1, active compounds read low 0.947 | locus YPL240C, strain hsp82, active compounds read low 0.996 | locus YPL241C, strain CIN2, active compounds read low 1 | locus YPL256C, strain CLN2, active compounds read low 1.01 | locus YPR119W, strain clb2, active compounds read low 1.03 | locus YPR141C, strain kar3, active compounds read low 1.04 | locus YPR163C, strain tif3, active compounds read low 1.05 | locus YPR167C, strain met16, active compounds read low 1.03 | strain wtn01, active compounds read low 1.04
